High-throughput results (PubChem BioAssay)
Only some compounds are listed: those with a hit (about 0.24% of all), similar ones and a draw of the others.
hcGAS inh: human cGAS inhibition; Q8N884; recombinant h-cGAS, ATP depletion, Kinase-Glo luminescence; inhibition, % at 12.5 µM; 290,000 tested, 0.081% active; AID 1259398;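 further: 0% = vehicle reaction and 100% = reaction without DNA for no activity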
mcGAS inh: blocks mouse cGAS activity; Q8C6L5; recombinant cGAS, Kinase-Glo ATP depletion luminescence; inhibition, % at 12.5 µM; 160,000 tested, 0.15% active; AID 1259399;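 further: 0% = negative control wells and 100% = reference inhibitor with no enzyme activity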
Target sequence (Q8C6L5 whole entry, looked up): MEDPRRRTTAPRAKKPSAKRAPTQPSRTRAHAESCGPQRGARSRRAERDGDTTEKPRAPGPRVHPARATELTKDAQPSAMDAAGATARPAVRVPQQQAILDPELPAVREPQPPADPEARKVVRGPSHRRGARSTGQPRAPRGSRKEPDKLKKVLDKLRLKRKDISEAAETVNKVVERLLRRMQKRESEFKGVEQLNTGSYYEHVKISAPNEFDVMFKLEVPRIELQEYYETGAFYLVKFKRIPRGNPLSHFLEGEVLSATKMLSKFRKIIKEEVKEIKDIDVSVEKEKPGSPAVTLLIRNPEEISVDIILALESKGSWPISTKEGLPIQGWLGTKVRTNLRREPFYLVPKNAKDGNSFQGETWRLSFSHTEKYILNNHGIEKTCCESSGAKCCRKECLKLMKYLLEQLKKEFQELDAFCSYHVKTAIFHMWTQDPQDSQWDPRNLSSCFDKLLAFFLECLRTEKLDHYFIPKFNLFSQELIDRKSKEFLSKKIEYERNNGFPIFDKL
NPYLR7 ag: activates Aedes aegypti NPYLR7 receptor | HEK293T NPYLR7/Galpha15, GCaMP6s calcium fluorescence | activation, % at 10 µM | 270,000 tested, 0.15% active | AID 1259423; in the data active means activation above about 40%;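 further: 0% = vehicle and 100% = reference agonist at the receptor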
* = called active by the depositor; nt = not tested or not shown; ! = repeats disagree. Unless noted, no stated cut-off is given here; in the data, active means inhibition above about 40%; inactive means the rest.

SMILES	hcGAS inh	mcGAS inh	NPYLR7 ag
Cc1cc(O)c(CN2CCN(CCO)CC2)c2c1C(=O)/C(=C/c1cccs1)O2	-3.9	-7.2	27.9
COc1ccc(/C=C/C(=O)c2ccc(O)cc2O)cc1	-1.3	nt	-16.7
COc1cccc(COc2coc(CN3CCCN(S(=O)(=O)c4ccccc4C(F)(F)F)CC3)cc2=O)c1	-5.2	-6.3	20.2
CC(=O)c1ccc(-n2c(=O)c3ccccc3c3ccccc3c2=O)cc1	-5.6	nt	4.2
C=CCn1c(O)c(C=Nc2ccccc2)sc1=S	-2.8	-6.0	-3.1
COc1cc(-c2cc(=O)c3c(O)c(OC)c(OC)c(OC)c3o2)cc(OC)c1OC	-0.5	nt	-3.0
O=C(Nc1cccc(-c2cccc(-c3ccc4c(c3)OCCO4)n2)c1)C1CCCCC1	-8.5	-5.9	-6.8
Cn1[nH]c(-c2ccccc2)c(C2=C(N3CCCC3)C(=O)N(c3ccc4c(c3)OCO4)C2=O)c1=O	-3.4	-2.8	nt
CN(Cc1ccncn1)C(=O)CC1(Cc2ccccc2)C(=O)N(C)c2ccccc21 (configuration not stated)	-6.3	-17.0	12.3
CN(C)/C=C1\C(=O)N(c2c(Cl)cccc2Cl)c2cc(C=C(C#N)C#N)ccc21	-37.8	nt	125.2*
Cc1onc(-c2ccccc2Cl)c1C(=O)N1CCN(CC(OCc2ccc(C(F)(F)F)cc2)c2ccc(Cl)cc2)CC1 (configuration not stated)	-2.7	-5.9	nt
Cc1cc(C)nc(SCc2cc(=O)c(OC(=O)C3c4ccccc4Oc4ccccc43)co2)n1	-2.4	92.8*	-6.4
N#CC1C(=N)SC(=N)C(C#N)C1c1cc(Br)ccc1F (configuration not stated)	16.0	57.4*	3.7
CCOc1ccc2cc(-c3nc4ccccc4s3)c(=O)oc2c1	-3.9	-4.6	-0.2
O=C(N1CCN(Cc2cc(=O)c(OCc3cccc(F)c3)co2)CC1)C1(c2ccc(Cl)cc2)CCCC1	-5.3	-7.1	19.8
N#CC(=Cc1c(F)cccc1F)c1nc2ccccc2s1	-7.3	-5.9	-1.4
N#Cc1cccc(C(=O)N2CCN(c3ncccc3C(=O)NCc3cccs3)CC2)c1	-2.7	0.4	-12.6
CCOC(=O)c1cccc(NC(=O)NCCc2nc3ccccc3[nH]2)c1	-2.5	-2.8	11.0
N#Cc1c(N)oc(-c2cccs2)c1-c1cccs1	54.6*	nt	-0.5
O=c1oc2c(CN3CCN(CCO)CC3)c(O)ccc2cc1-c1ccccn1	-6.9	nt	9.5
N#CCCNN=Cc1cc(I)c(O)c(I)c1	54.7*	99.0*	-1.0
N#CC(C#N)=C1C=C2C=C(N3CCc4ccccc4C3)CCC2CC1 (configuration not stated)	-3.6	nt	87.1*
Cc1ccc(S(=O)(=O)N2CCN(C(=O)c3ccc[nH]3)CC2)cc1C	-2.6	nt	0.1
CCN(CC)CCCC(C)NC(=O)c1cc(-c2ccccc2Cl)nn1-c1ccc(OC)cc1 (configuration not stated)	-2.6	-4.5	14.1
O=C(OCc1cc2c(cc1Br)OCO2)c1cnccn1	69.4*	-1.9	-0.7
SMILES	hcGAS inh	mcGAS inh	NPYLR7 ag
CN(Cc1nc(-c2ccc3c(c2)OCO3)no1)Cc1nc2c(s1)CCCC2	-4.9	nt	17.7
N#Cc1ccc([N+](=O)[O-])c(O)c1	3.0	nt	-7.3
COc1cc2c(cc1OC)C(C(C)NC(=O)c1ccccc1C)N(Cc1cccc(F)c1)CC2 (configuration not stated)	-4.0	-8.0	4.6
CCCCC(O)CN(Cc1ccco1)Cc1c(-c2ccccc2)nn(C)c1Oc1ccc(OC)cc1 (configuration not stated)	0.0	-2.0	-5.3
Cc1cc(C)nc(SCc2cc(=O)c(OC(=O)Cc3ccc(Cl)cc3)co2)n1	-1.4	31.1	-10.4
Cc1occc1-c1nnc(SCC#N)n1Cc1ccccc1	-5.3	nt	-1.0
COC(=O)c1cnc(/C=C/c2cc(C)c(O)c(C)c2)s1	-6.3	nt	46.4*
COc1cc(OC)cc(C(=O)NCC(c2cccs2)N2CCOCC2)c1 (configuration not stated)	-4.7	-6.0	5.6
CC1OC(C)(C)N(C(=O)OC(C)(C)C)C1CN (configuration not stated)	-4.2	nt	-0.8
O=C(NCC(F)(F)F)c1cc(-c2ccccc2)cs1	-12.7	-5.1	3.4
Cc1ncc(CNC(=O)N2CCC(C(C)C)CC2)s1	-3.7	nt	1.7
Cn1c(C(C#N)=Cc2ccsc2)nc2ccccc21	3.2	-0.8	-0.8
CCn1c(CCNC(=O)CCc2ccsc2)n[nH]c1=S	-10.2	nt	12.5
CCN1CCN(C2=C(Cl)C(=O)N(c3ccc(OC)cc3)C2=O)CC1	-6.4	nt	-2.2
CSCCC(C(=O)O)N1C(=O)/C(=C/c2ccc(O)cc2)SC1=S (configuration not stated)	-1.8	0.6	74.4*
O=C(/C=C/c1ccsc1)NC1CCc2c(O)cccc21 (configuration not stated)	-3.8	-8.8	2.3
CNC[C@@H](O)c1ccc(O)c(O)c1	-2.6	nt	54.5*
COCCN=Cc1cc(I)cc(I)c1O	76.6*	nt	50.9*
O=C1C(=Cc2ccc(OC(F)F)cc2OC(F)F)Oc2cc(O)ccc21	-4.6	nt	41.4*
O=C(c1ccc(-c2ccccc2)cc1)N1N=C2CCCCC2C1(O)C(F)(F)F (configuration not stated)	-8.2	nt	8.3
COc1cc(C=C(C#N)C(=O)OC(C)C)cc(Cl)c1O	-4.1	nt	82.6*
CC(C)CN(CC(C)C)C(=O)c1noc2c1CC(C)CC2 (configuration not stated)	-6.2	-2.9	nt
CC(C)C(=O)NNC(=O)c1ccc(Br)cc1	-1.4	-3.7	12.3
CN(Cc1cnc2ccccc2n1)C(=O)C1CC2(CCNCC2)CN1 (configuration not stated)	-5.8	-8.8	58.3*
COc1ccc(/C=C2\SC(=S)N(C(C)C(=O)O)C2=O)cc1OC (configuration not stated)	-1.0	-7.4	-3.4
SMILES	hcGAS inh	mcGAS inh	NPYLR7 ag
Cc1csc(-c2cc3ccc(O)c(CN4CCN(CCO)CC4)c3oc2=O)n1	-2.7	nt	69.1*
CCN1CCN(Cc2c(O)cc(C)c3c2O/C(=C\c2ccco2)C3=O)CC1	-1.1	-5.7	64.9*
COc1cc(C=C(C#N)S(=O)(=O)c2ccc(Cl)cc2)cc(Cl)c1O	-1.4	nt	117.7*
CCOC(=O)C1CCN(Cn2c(=O)n(C)c3ccncc32)CC1	-12.3	nt	2.3
COc1ccc(-c2n[nH]c(=S)n2N=Cc2ccc(OC)c(Br)c2)cc1	-4.8	-4.6	5.1
NCCNc1ccc2c3c(cccc13)C(=O)N(c1ccc(Cl)cc1)C2=O	3.6	nt	104.4*
CSc1ncc(CNCCc2ccc(C)cc2)c(N2CCCC(C)C2)n1 (configuration not stated)	-3.0	-5.3	6.9
CC(=O)Nc1ccccc1OCC(=O)Nc1ccccc1SC(F)F	-12.6	nt	1.6
Oc1[nH]c(=S)sc1C=Nc1ccccc1	6.5	57.2*	-0.6
CC(=O)c1ccccc1-c1ccc2ncnc(NCCO)c2c1	-2.3	-7.1	0.5
COc1ccc(CCNC(=O)c2ccc(-c3cc(-c4cccc(C(F)(F)F)c4)n[nH]3)cc2)cc1	-10.8	-9.5	-1.9
C=CCNc1ccc2c3c(cccc13)C(=O)N(c1ccccc1)C2=O	-6.6	-4.7	99.4*
COc1cc(/C=C(/C#N)c2nc3cc(Cl)ccc3s2)ccc1O	-16.1	nt	102.4*
CC1CCCC(NC(=O)CSc2nc3ccc(Cl)cc3o2)C1C (configuration not stated)	-5.1	-1.8	5.8
CCN(CC)CCNS(=O)(=O)c1ccc(F)c(F)c1F	5.1	-4.5	4.0
O=C1NCCN1c1cccc(C(=O)N2CCCC2Cc2cccc(F)c2)c1 (configuration not stated)	-7.6	nt	3.4
COCc1cc(C)nc(N/N=C\c2cc(I)c(OC)c(OC)c2)c1C#N	-2.9	-4.6	-1.9
